FLuc counter: firefly luciferase modulation, counter-screen for miR-21 project. purified FLuc, Km substrates, luminescence inhibition. Potency, µM (titrated, usually from 57.5 µM), for inactives: at the highest dose activity change, negative = inhibition, usual class: inhibitors. 360,000 compounds, 6.9% hits;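 note: plate controls were vehicle for no effect and reference inhibitor for full effect; nearly all actives have a fitted effect of over 55% in size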
Target sequence (P08659 whole entry, looked up): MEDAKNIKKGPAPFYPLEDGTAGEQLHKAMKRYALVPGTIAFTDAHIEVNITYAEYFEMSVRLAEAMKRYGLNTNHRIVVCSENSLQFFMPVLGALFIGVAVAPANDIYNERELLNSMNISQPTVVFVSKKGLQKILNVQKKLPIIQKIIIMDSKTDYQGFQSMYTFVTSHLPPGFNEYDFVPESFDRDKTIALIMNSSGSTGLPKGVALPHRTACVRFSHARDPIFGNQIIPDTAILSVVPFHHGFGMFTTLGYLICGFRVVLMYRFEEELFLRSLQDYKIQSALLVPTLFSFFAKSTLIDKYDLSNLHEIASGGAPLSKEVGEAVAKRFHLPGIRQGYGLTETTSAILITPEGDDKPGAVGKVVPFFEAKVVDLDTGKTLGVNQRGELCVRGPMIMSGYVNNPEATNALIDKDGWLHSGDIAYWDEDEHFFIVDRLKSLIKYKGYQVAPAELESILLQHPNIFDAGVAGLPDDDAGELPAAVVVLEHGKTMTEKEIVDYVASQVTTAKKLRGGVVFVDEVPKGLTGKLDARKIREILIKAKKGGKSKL
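Purified P. pyralis luciferase, 10 nM final, with Km-level 10 uM D-luciferin and 10 uM ATP in 50 mM Tris acetate pH 7.5, 10 mM Mg acetate, 0.01% Tween-20, 0.05% BSA; 6-point qHTS titration about 60 µM downward; luminescence read.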
ELG1 repair inh: inhibitors of ELG1-dependent DNA repair in HEK293T cells; HEK293T ELG1-luciferase reporter, luminescence, 16 h; DNA damage induced by 5-fluorouridine; AID 504467; Potency, µM (series often up to 46.1 µM), inactives show at the top dose activity change, negative = inhibition, actives largely listed as inhibitors; 330,000 compounds, 2.3% hits; note: % is set by controls: 0 for no effect and ±100 for the full control effect; nearly all actives have a fitted effect of over 55% in size
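Quantitative HTS, concentration-response format. 2,000 cells/well co-treated with 5-fluorouridine and compound, 16 hr in 5% CO2 at 37 °C; ONE-Glo luminescence read after 30 min.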
ELG1 genotoxic: genotoxicity induction in ELG1-luciferase HEK293T cells. HEK293T ELG1-luciferase reporter, luminescence, 16 h. Potency, µM (titrated, usually from 46 µM), for inactives: at the highest dose activity change, positive = activation, hits mostly activators. 330,000 compounds, 1.3% hits. AID 504466; note: % of control where 0% means no effect; nearly all actives have a fitted effect of over 60% in size
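After overnight (16 hr) compound treatment at 37 °C, ELG1-luciferase HEK293T cells were lysed with ONE-Glo; luminescence quantified 30 min later at room temperature.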
Rab9 promoter act: activates the Rab9 promoter. Huh7 Rab9 promoter-luciferase reporter, luminescence, 24 h. Potency, µM (top dose mostly 9.22 µM), for inactives: at the highest dose activation, negative = inhibition, hits mostly activators. 320,000 compounds, 2.8% hits; note: % of control where 0% means no effect; nearly all actives have a fitted effect of over 60% in size
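Luminescence read-out: Huh7 cells stably expressing Rab9-luciferase, treated 24 h with compound at 37 °C, then lysed with luciferase reagent for 10 min at ambient before reading.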
NPC1 prom act: activates the NPC1 promoter; Huh7 NPC1 promoter luciferase reporter, 24 h; Potency, µM (top dose mostly 9.22 µM), for inactives: at the highest dose activation, hits mostly activators; 320,000 compounds, 2.4% hits; note: % of control where 0% means no effect; nearly all actives have a fitted effect of over 60% in size
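Compounds in DMSO were transferred onto Huh7 NPC1-luciferase reporter cells pre-incubated 2 h; after 24 h at 37 °C, Amplite reagent was dispensed and luminescence recorded 10 min later.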
SMN2 splice up: SMN2 splice variant enhancement; Potency, µM (highest dose often 46.1 µM), inactives show at the top dose activity change, positive = activation, actives largely listed as activators; HEK293 SMN2-luciferase splicing reporter, luminescence, 30-36 h; AID 1458; 210,000 compounds, 2.8% hits; note: % of control where 0% means no effect; nearly all actives have a fitted effect of over 55% in size
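HEK293 cells carry an SMN2 […]–luciferase reporter in which exon 7 inclusion puts luciferase in frame. Cells were plated 10-12 h before compound addition, then incubated 30-36 h at 37C. ONE-Glo luminescence was read; sodium butyrate at 4.5 mM final served as control.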
Numbers without * were called inactive; ? = inconclusive; . = no result given; [ ] = remark or other dose. Sampled rows, rich in hits. Any-hit rate of the full collection: about 9.3%. Calls come from the whole dose curve; as a rule, active = well fitted curve in the direction sought with a large enough effect; inconclusive = small, poorly fitted or top-dose-only effect, or another doubt; inactive = no such curve, though single readings can be large; an effect the other way counts as inactive or inconclusive. Potency is the fitted concentration of half-maximal effect.

SMILES	FLuc counter	ELG1 repair inh	ELG1 genotoxic	Rab9 promoter act	NPC1 prom act	SMN2 splice up
COc1ccc(OCC(O)CON2C(=O)c3ccccc3C2=O)cc1 (stereo unspecified)	-16%	2%	0%	-3%	-2%	?
CCCCCC1=C2CNC(Cc3ccccc3)(C(=O)OC)C=C2C(C)C1=O (stereo unspecified)	.	.	.	.	.	-1%
CC1CCCN(c2oc(-c3cccc4ccccc34)nc2C#N)C1 (stereo unspecified)	5.4µM*	?	?	?	?	-12%
CCCCN(Cc1ccco1)S(=O)(=O)c1c[nH]c(C(=O)OC)c1	5%	7%	0%	-1%	-5%	.
Cc1ccc(-c2nc3cc(C)ccc3o2)cc1	0.17µM*	?	0.52µM*	0.63µM*	?	11µM*
COc1ccc(-c2cn3nc(N4CCCC(C(=O)NCc5ccccc5Cl)C4)sc3n2)cc1 (stereo unspecified)	9.5µM*	.	.	.	.	.
O=C(CSc1nccc(=O)[nH]1)Nc1ccc2c(c1)OCCO2	11µM*	?	15µM*	2.2µM*	2.2µM*	.
O=C(OCCc1cc2ccccc2c(=O)o1)c1cccs1	4.3µM*	?	-1%	1%	26%	.
O=C1C(Nc2ccccc2)=C/C(=N/S(=O)(=O)c2cccs2)c2ccccc21	?	6.5µM*	-14%	-5%	-12%	-95%
CN(C)c1cc[n+](CC(=O)c2ccc(-c3ccccc3)cc2)cc1	0%	2.6µM*	-12%	-18%	-24%	-100%
CCCC(=O)Nc1nc2ccc(OC)cc2s1	7.6µM*	?	?	1.8µM*	0.89µM*	10µM*
Cc1ccc2oc(-c3cc(NC(=O)/C=C/c4ccco4)ccc3Cl)nc2c1	?	.	.	.	.	-5%
C/C(CC(=O)Nc1ccc2c(c1)OCCO2)=N\NC(=O)COc1ccc(C)cc1Br	?	0%	-1%	-5%	-7%	.
COc1ccccc1CC(=O)O/N=C(\N)c1ccccn1	-17%	?	6%	21%	1%	.
CCSc1nnc(-c2ccc(Cl)cc2Cl)o1	9.5µM*	?	4.1µM*	?	2.5µM*	?
O=C(Nc1ccc(Br)cc1)c1cc(-c2ccc3c(c2)OCO3)on1	-2%	4%	4%	-11%	-9%	.
COc1cc(OC)cc(C(=O)Nc2nc3ccccc3[nH]2)c1	11µM*	?	?	?	21%	?
O=C(OCc1ccc2c(c1)OCO2)c1ccc(S(=O)(=O)N2CCCC2)cc1	2%	-19%	-3%	-6%	-3%	-2%
Cc1ccc(/C=N/c2sc3c(c2C#N)CCC3)o1	1.3µM*	?	?	2%	6%	4%
COCCCn1c(SCc2nnc(-c3ccc(OC)c(OC)c3)o2)nc2ccccc2c1=O	3%	12µM*	1%	-1%	-5%	-25%
CC(C)Cn1nc(C(=O)Nc2cccc(C(=O)NC3CC3)c2)c2ccccc2c1=O	.	16µM*	-5%	-2%	2%	.
Cc1ccc2nc(SCC(=O)N3CCCC3)nc(=O)n2c1	2%	24%	3%	-6%	-2%	.
COc1ccc(NC(=O)CN(C)C(=O)c2cc(-c3ccccc3)nc3ccccc23)cc1	?	?	-32%	0%	-2%	.
CCCNC(=O)Cn1c(=O)oc2cc(S(=O)(=O)N3CC(C)CC(C)C3)ccc21 (stereo unspecified)	2%	1%	0%	-1%	0%	.
CCc1ccc(/C=N/NC(=O)c2cc(C3CC3)nc3ccc(Br)cc23)s1	1%	7.3µM*	-3%	-14%	-23%	-6%
SMILES	FLuc counter	ELG1 repair inh	ELG1 genotoxic	Rab9 promoter act	NPC1 prom act	SMN2 splice up
O=C(C[n+]1cn(C(F)F)c2ccccc21)c1ccc(OC(F)F)cc1	?	?	16µM*	?	?	?
CC(=O)c1ccc(OCc2cc(C(=O)N(C)CCOc3ccc(C)cc3)no2)cc1	9.5µM*	?	2.9µM*	4µM*	2.5µM*	.
COc1cc(/C=C(\C#N)C(=O)N2CCOCC2)ccc1OCc1ccccc1	-2%	?	?	0%	-1%	?
CCC(=O)Nc1ccc(NC(=O)c2ccccc2Cl)nc1	?	?	?	26%	13%	?
NC(=O)c1ccsc1NC(=O)c1ccc(S(=O)(=O)N2CCCc3ccccc32)cc1	-6%	21µM*	-6%	-11%	-4%	-49%
Cc1cc([N+](=O)[O-])nn1Cc1ccc(C(=O)N/N=C/c2ccccc2)cc1	?	?	6%	-2%	-3%	-5%
N=c1nc(N)nc(N)n1-c1ccc(S(N)(=O)=O)cc1	.	.	.	.	.	-13%[9.22 µM]
Cc1ccc(-c2noc(CSc3nnc(C)n3-c3ccc(C)cc3)n2)cc1	-11%	.	.	.	.	-2%
Cc1cc(C)n(-c2ccn(Cc3ccc(Cl)cc3Cl)c(=O)n2)n1	-8%	?	-5%	1%	-3%	-34%
Cc1ccc(C)c(CSc2nnc(-c3cccnc3)o2)c1	-1%	19%	0%	10%	-7%	-3%
CCOc1ccc(S(=O)(=O)Nc2nc3ccccc3nc2N2CCN(C)CC2)cc1	1%	15%	2%	11%	10%	13%
CCOc1ccc2nc(N3CCN(C(=O)c4ccc(S(=O)(=O)CC)cc4)CC3)sc2c1	-4%	.	.	.	.	.
COc1ccc(/C=N/NC(=S)Nc2cccc(C(=O)O)c2)cc1OC	5.4µM*	12%	3%	-1%	1%	2%
CCOC(=O)c1c(C)nc(C)c(C(=O)OCC)c1-c1cccc(N)c1	-2%	-8%	-8%	-1%	-10%	22µM*
Cc1cc(C(=O)Cn2nc(C(=O)O)c3ccccc3c2=O)c(C)n1-c1ccc(OC(F)F)cc1	-16%	?	-11%	1%	0%	-52%
O=[N+]([O-])c1ccc(N2CCN(C(=S)NCc3ccc(Cl)cc3)CC2)cc1	0%	15µM*	-6%	-2%	1%	.
Clc1ccc(/C(Cc2nc3ccccc3[nH]2)=N\Nc2ccccc2)cc1	13µM*	?	?	2.8µM*	3.5µM*	.
S=C(NCc1ccco1)Nc1cccc(Cl)c1	1%	-3%	-6%	-6%	0%	-16%
CC(=O)Nc1nc2cc(N)ccc2s1	0%	11%	6%	15%	11%	.
Cc1cc(N2CCN(Cc3cn(C)nc3-c3ccccc3F)CC2)cc(C)n1	0%	7%	4%	-19%	-26%	.
COc1ccc(CC(=O)O/N=C(\N)c2ccccn2)cc1OC	-14%	?	1%	0%	9%	.
